Shown are actives, neighbours in structure and some others; about 31% of the full set was active somewhere.
CYP2C9 inh: blocks human cytochrome P450 2C9; P11712; CYP2C9 Supersomes, luciferin-H conversion, luminescence; inhibition, % at 5 µM; 96,000 tested, 20% active;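 active = blocking of liver enzyme CYP2C9 beyond about 50% at 5 µM, limit read from the data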
Target sequence (P11712 whole entry, looked up): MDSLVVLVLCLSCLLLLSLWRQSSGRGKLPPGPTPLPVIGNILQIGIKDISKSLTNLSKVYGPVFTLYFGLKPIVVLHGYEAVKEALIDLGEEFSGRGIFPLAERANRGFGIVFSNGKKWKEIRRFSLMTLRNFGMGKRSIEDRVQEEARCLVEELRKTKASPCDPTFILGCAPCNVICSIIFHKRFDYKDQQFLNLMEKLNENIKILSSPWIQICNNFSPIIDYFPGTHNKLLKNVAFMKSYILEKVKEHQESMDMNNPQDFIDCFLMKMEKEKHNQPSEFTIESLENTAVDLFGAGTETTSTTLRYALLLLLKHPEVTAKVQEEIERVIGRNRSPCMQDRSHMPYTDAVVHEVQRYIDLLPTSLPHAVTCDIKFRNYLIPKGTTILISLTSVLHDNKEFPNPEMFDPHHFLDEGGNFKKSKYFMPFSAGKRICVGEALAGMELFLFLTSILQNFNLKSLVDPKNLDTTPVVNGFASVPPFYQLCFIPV
CYP2C19 activ: cytochrome P450 2C19 (human) activation | P33261 | recombinant CYP2C19, luciferin-H EGE luminescence; active compounds read high; 0 = fully inhibited enzyme, 1 = untreated enzyme | activation factor at 5 µM | 96,000 tested, under 10 active | AID 1025;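 active = activation factor of at least 2 at 5 µM in the primary screen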;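 note: 0 = wells with 2.5 mM tranylcypromine and 1 = vehicle-only wells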
PLAP activator: human PLAP activation; 96,000 tested, 1.2% active; P05187; activation fold at 20 µM; AID 696; purified PLAP enzyme, luminescent substrate read-out; active compounds read high; in the data active = activation fold above about 2
CYP2C9 act: increases human cytochrome P450 2C9 activity. P11712. recombinant CYP2C9, luciferin-H conversion, luminescence; active compounds read high; factor 1 = untreated enzyme, 0 = blocked. activation factor at 5 µM. 96,000 tested, 1.4% active. AID 1024;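 active = activation factor of 2 or more for CYP2C9 at a 5 µM dose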;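 note: 0 = sulfaphenazole-blocked wells and 1 = vehicle-only wells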
CYP2C19 inhib: inhibitors of human CYP2C19. inhibition, % at 5 µM. 96,000 tested, 21% active. CYP2C19 Supersomes, luciferin-H EGE luminescence, 30 min. P33261;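 active = CYP2C19 inhibition above a set limit at 5 µM in the primary screen, cut at about 50% in these data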;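 note: plate controls were negative control wells for no effect and 2.5 mM tranylcypromine positive control for full effect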
An asterisk follows results filed as active.

Screening Cc1sc2nc(SCC(=O)c3cc(C)n(CC4CCCO4)c3C)n(C(C)C)c(=O)c2c1C (centres undefined) returned CYP2C9 inh 88.4*, CYP2C19 activ 0.2, PLAP activator 1.4, CYP2C9 act 0.1 and CYP2C19 inhib 82.2*.
COc1ccc(N2CCN(Cc3oc(CO)cc(=O)c3O)CC2)cc1 was read as CYP2C9 inh -4.7, CYP2C19 activ 1, PLAP activator 1.5, CYP2C9 act 1 and CYP2C19 inhib -2.4.
For CC(C)CCn1c(N)c(S(=O)(=O)c2cccs2)c2nc3ccccc3nc21 the results were CYP2C9 inh 84.8*, CYP2C19 activ 0.6, PLAP activator 1, CYP2C9 act 0.2 and CYP2C19 inhib 39.0.
Screening CSC(=NCc1cccnc1)NS(=O)(=O)c1cccs1 returned CYP2C9 inh 13.1, CYP2C19 activ 0.3, PLAP activator 0.8, CYP2C9 act 0.9 and CYP2C19 inhib 65.0*.
For Cc1noc(COc2ccccc2OCC(N)=O)c1Cl the results were CYP2C9 inh 16.4, CYP2C19 activ 0.7, PLAP activator 1, CYP2C9 act 0.8 and CYP2C19 inhib 29.5.
Screening CC1CCc2c(sc3ncnc(N4CCOCC4)c23)C1 (centres undefined) returned CYP2C9 inh 12.9, CYP2C19 activ 0.5, PLAP activator 1.1, CYP2C9 act 0.9 and CYP2C19 inhib 46.8.
Screening Cc1noc(C)c1C(=O)NCCc1ccc(Cl)cc1 returned CYP2C9 inh 54.2*, CYP2C19 activ 0.1, PLAP activator 0.9, CYP2C9 act 0.5 and CYP2C19 inhib 90.6*.
Cc1nn(C(C)(C)C)c(OC(=O)c2ccco2)c1Sc1ccccc1 was read as CYP2C9 inh 61.4*, CYP2C19 activ 0.9, PLAP activator 1, CYP2C9 act 0.4 and CYP2C19 inhib 6.3.
Screening C1CN(c2nc3nonc3n3nnnc23)CCO1 returned CYP2C9 inh 27.7, CYP2C19 activ 0.8, PLAP activator 1, CYP2C9 act 0.7 and CYP2C19 inhib 17.9.
O=C(CS(=O)(=O)c1c[nH]c2ccccc12)Nc1ccc2c(c1)OCCO2 was read as CYP2C9 inh 29.6, CYP2C19 activ 0.3, PLAP activator 1, CYP2C9 act 0.7 and CYP2C19 inhib 68.4*.
`COc1ccc(CCNC(=O)CCSc2nc(-c3ccco3)cc(C(F)(F)F)n2)cc1OC` gave CYP2C9 inh 90.7*, CYP2C19 activ 0.1, PLAP activator 0.8, CYP2C9 act 0.1 and CYP2C19 inhib 87.5*.
For CCOC(=O)C1CCN(C(=O)COC(=O)c2ccc(Br)o2)CC1 the results were CYP2C9 inh 22.7, CYP2C19 activ 0.8, PLAP activator 1, CYP2C9 act 0.8 and CYP2C19 inhib 23.9.
Screening NC(=O)C1CCCN(S(=O)(=O)c2ccc(Br)cc2)C1 (centres undefined) returned CYP2C9 inh -45.5, CYP2C19 activ 0.4, PLAP activator 1.1, CYP2C9 act 1.5 and CYP2C19 inhib 58.6*.
For c1ccc(Cc2ccc(OCCn3cncn3)cc2)cc1 the results were CYP2C9 inh 98.0*, CYP2C19 activ 0, PLAP activator 1.3, CYP2C9 act 0 and CYP2C19 inhib 97.0*.
`Cn1c(N2CCN(c3ccccn3)CC2)nc2c1c(=O)n(Cc1ccc(Cl)cc1)c(=O)n2C` gave CYP2C9 inh 86.2*, CYP2C19 activ 0.1, PLAP activator 1.4, CYP2C9 act 0.1 and CYP2C19 inhib 91.6*.
`Cc1cc(=O)oc2cc(OCC3CC(c4ccccc4)=NO3)ccc12` (centres undefined) gave CYP2C9 inh 51.0*, CYP2C19 activ 0.6, PLAP activator 0.7, CYP2C9 act 0.5 and CYP2C19 inhib 43.0.
`COc1ccccc1C1CC(c2c(-c3ccccc3)c3cc(Cl)ccc3[nH]c2=O)=NN1S(C)(=O)=O` (centres undefined) gave CYP2C9 inh 59.5*, CYP2C19 activ 0.7, PLAP activator 1.4, CYP2C9 act 0.4 and CYP2C19 inhib 28.3.
`CN1CCN(C(=O)c2ccccc2-c2nc(-c3ccccc3)no2)CC1` gave CYP2C9 inh 71.0*, CYP2C19 activ 0.7, PLAP activator 1.6, CYP2C9 act 0.3 and CYP2C19 inhib 27.5.
For COCc1cc(C)nc(SCC(=O)Nc2cccc(C)c2C)c1C#N the results were CYP2C9 inh -6.7, CYP2C19 activ 0.6, PLAP activator 1, CYP2C9 act 1.1 and CYP2C19 inhib 37.7.
